This passage reports Potency results from PubChem BioAssay AID1347075 (National Center for Advancing Translational Sciences (NCATS), 2019).

Among all 400,000 compounds or so, about 5,500 (1.4%) were called active. About 9% were inconclusive and are not listed. The call rests on the fitted dose curve; in most records, active means well fitted cell-killing curve with a large enough effect; inconclusive means small, poorly fitted or top-dose-only effect, or effect the other way; inactive means flat fitted curve, though single readings scatter. The entries come from a sample that favours actives as a whole. Entries that show only a call come without a potency.
Potency means the concentration at half of the fitted maximal effect.

The experiment can be described thus: qHTS assay for MDR1-selective chemotherapeutics: Primary screen using the parental adenocarcinoma cell KB-3-1. Further: nearly all actives have a fitted effect of over 60% in size. The note with it: KB-3-1 viability, CellTiter-Glo ATP luminescence, 72 h; series mostly up to 46.1 µM. In a few lines: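 Cells are dispensed, compounds pinned in, plates held at 37 °C for 72 h, then CellTiter-Glo is added and luminescence read after 10 minutes. Cell line: parental KB-3-1 in phenol-red-free DMEM, 10% FBS.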
Turning to `Cc1cccc(CNC(=O)c2cnc3sc(N4CCCCC4)nn3c2=O)c1`, the Potency result was “inactive”.

For `CCOC(=O)C1CCCN(S(=O)(=O)c2cc(-c3cc(C)no3)ccc2OC)C1` (stereo unspecified), the Potency result was “inactive”.

As to `COc1ccc(C(=O)NCC(c2ccc(N(C)C)cc2)N2CCc3ccccc32)c(OC)c1` (stereo unspecified), the Potency entry was “inactive”.

For the compound `Cc1ccc2nc(NC(=O)c3nc(SCc4ccccc4F)ncc3Cl)sc2c1`, the Potency entry was “inactive”.

On to `CCc1ccccc1NC(=O)/C(=C/c1ccccc1)c1ccccc1`, for which the Potency entry is “inactive”.

With `CC(C)(O)C#Cc1ccc(CN2CCC(CO)(CCc3ccccc3)CC2)cc1`, the Potency result was “inactive”.

For the compound `COc1ccc(C(=NN)c2ccc(OC)cc2)cc1`, the Potency entry was “inactive”.

Take `Cc1ccc(CNC(=O)c2c(O)nc3c(C)cccn3c2=O)cc1`: the Potency result is “inactive”.

`CC(=O)Nc1ccc(S(=O)(=O)N2CCN(c3ccccc3)CC2)cc1`: the Potency entry was “inactive”.

Turning to `O=C(NNC(=O)c1cc(S(=O)(=O)N2CCCCC2)ccc1Cl)c1ccccc1O`, the Potency result is “inactive”.

For `C/C=C/c1ccc(OCC(=O)OCC(=O)Nc2c(C)nn(-c3ccccc3)c2C)c(OC)c1`, the Potency result was “inactive”.

On to `Cc1ccc(CC2(C)C(=O)Nc3ccc(OC(F)(F)F)cc32)cc1` (stereo unspecified), for which the Potency entry is “inactive”.

As to `COc1cc2[nH]c(C)c(CCN3CCN(c4ccccc4)CC3)c2cc1OC`, the Potency entry was “inactive”.

Take `CN(C)c1ccc(/C=C/c2sc3ccccc3[n+]2C)cc1`: the Potency was 6.51 µM (active).

As for `O=C(Nc1ccc2c(c1)CCC2)c1cccc(S(=O)(=O)N2CCN(c3ccc(F)cc3)CC2)c1`, the Potency entry is “inactive”.

As to `COc1ccc(NC(=O)CSc2nccn2Cc2ccc3c(c2)OCO3)cc1`, the Potency result was “inactive”.

In the case of `Cc1ccc(CNS(=O)(=O)c2ccc(C(=O)N(C)C)s2)cc1`, the Potency result was “inactive”.

With `Cc1cccc(CSc2nc3ccncc3n2Cc2ccc(C(=O)O)cc2)c1`, the Potency entry was “inactive”.

For `NS(=O)(=O)c1ccc(CNC(=O)c2cnccn2)cc1`, the Potency entry was “inactive”.

`CN(C(=N)N)c1ccc(/C=C2\C=Cc3ccccc32)cc1`: the Potency entry was “inactive”.

On to `Cc1cccc(N2CCN(C(=O)c3ccc4c(c3)CCN4S(=O)(=O)c3ccccc3)CC2)c1C`, for which the Potency is 23.1 µM (active).

As for `CC(=O)c1ccc(Oc2cc(C)nc(-n3nc(C)cc3C)n2)cc1`, the Potency was 0.651 µM (active).

Consider `Cc1ccc(C)c(-n2c(SCC(=O)O)nc3sc4c(c3c2=O)CCCC4)c1`, for which the Potency result is “inactive”.

As for `O=C(Nc1nnc(Cc2ccc(Cl)cc2)s1)c1cccnc1`, the Potency result is “inactive”.

For `COc1ccc(CC(=O)N2CC(=O)Nc3ccc(Br)cc3C2c2ccc(F)cc2)cc1OC` (stereo unspecified), the Potency result is “inactive”.

As for `Fc1ccc2[nH]c3c(N4CCN(Cc5ccc6c(c5)OCO6)CC4)ncnc3c2c1`, the Potency is 18.4 µM (active).

As to `COc1ccc(Nc2cc(C)nc(-n3nc(C)cc3C)n2)cc1`, the Potency is 0.731 µM (active).

Consider `CC1CC(C)CN(c2oc(-c3ccc(OCc4ccc(Cl)cc4)cc3)nc2C#N)C1` (stereo unspecified), for which the Potency result was “inactive”.

With `O=C(OCC(=O)N1CCN(C(=O)c2ccco2)CC1)c1cccc(O)c1`, the Potency entry is “inactive”.

Turning to `Cc1noc(C)c1COC(=O)COc1ccc(-c2ccccc2)cc1`, the Potency entry was “inactive”.

With `COc1cc(-c2noc(C3CCCN(S(=O)(=O)c4cccc(Cl)c4)C3)n2)cc(OC)c1OC` (stereo unspecified), the Potency entry was “inactive”.

As to `CCCOc1ccccc1C1CC(=O)Nc2cc3c(cc21)OCO3` (stereo unspecified), the Potency is 2.59 µM (active).

Regarding `Cc1cc(C)c(NC(=O)CCc2c(C)nc3c(c(C)nn3C(C)(C)C)c2C)c(C)c1`, the Potency result is “inactive”.

As to `COc1ccccc1CNC(=O)c1ccc(NC(=O)N2CC(C)Sc3ccccc32)cc1` (stereo unspecified), the Potency result was “inactive”.

As to `CC(C)(C)NCc1cc(Br)ccc1OC1CCCC1`, the Potency result is “inactive”.

In the case of `CCN(CC)CCCC(C)n1c2nc(=O)[nH]c(=O)c-2nc2cc(Cl)ccc21` (stereo unspecified), the Potency was 6.51 µM (active).

Turning to `O=C1CCCc2c1[nH]c1ccc(Br)cc21`, the Potency was 0.651 µM (active).

As to `CN(C(=O)CSc1nc2ccccc2n1Cc1ccccc1C#N)c1ccccc1`, the Potency entry was “inactive”.

In the case of `CCOc1ccc2nc(N3CCC(C(=O)Nc4cc(C)ccc4C)CC3)sc2c1`, the Potency entry is “inactive”.

On to `O=C(c1ccc(Br)cc1)N(Cc1cccs1)c1ccc(F)cc1`, for which the Potency entry was “inactive”.

As to `CC1CCCN(c2csc3ccc(F)cc3c2=O)C1` (stereo unspecified), the Potency result is “inactive”.

For the compound `Cc1ccc(Nc2nc3ccccc3nc2-n2nc(C)cc2C)c(Cl)c1`, the Potency entry was “inactive”.

On to `O=C1CC(c2ccc(F)cc2F)c2cc3c(cc2N1)OCO3` (stereo unspecified), for which the Potency entry was “inactive”.

For the compound `COc1ccc(/C=C2/CCCc3ccccc3C2=O)cc1`, the Potency is 0.651 µM (active).

Take `O=C(CSc1nc2c(c(=O)[nH]1)CN(Cc1ccc(F)cc1)CC2)Nc1ccccc1Cl`: the Potency entry is “inactive”.

In the case of `Cc1cc(=O)n(CC(=O)Nc2cccc([N+](=O)[O-])c2)c(-n2nc(C)cc2C)n1`, the Potency entry was “inactive”.

Take `Cc1cc2c(cc1C)C(c1cccc(OC(C)C)c1)CC(=O)N2` (stereo unspecified): the Potency result was “inactive”.

In the case of `CCn1cc(C(=O)OCC(=O)Nc2cc(C)cc(C)c2)c(=O)c2ccc(C)nc21`, the Potency entry was “inactive”.

As for `CCOc1ccc(N(CC)S(=O)(=O)N2CCCC(C(=O)NCc3ccc(SC)cc3)C2)cc1` (stereo unspecified), the Potency entry is “inactive”.

Regarding `Cc1cc(C)cc(Nc2ncnc3onc(-c4ccc(F)cc4)c23)c1`, the Potency entry was “inactive”.

`CC[n+]1cc(C)ccc1/C=C/c1ccc(N(C)C)cc1`: the Potency was 1.84 µM (active).

With `O=c1cc(-c2ccccc2)[nH]c2cc(F)ccc12`, the Potency was 1.64 µM (active).

For the compound `COc1cc(CNCCN(C)C)ccc1OCc1c(F)cccc1Cl`, the Potency result is “inactive”.

For the compound `CC(NC(=O)c1ccccc1SCC(=O)N1CCCC1)c1ccccc1` (stereo unspecified), the Potency result was “inactive”.

Regarding `CCCCC(=O)NC(c1ccc(OC)c(OC)c1)c1ccc2cccnc2c1O` (stereo unspecified), the Potency was 5.8 µM (active).

Turning to `COc1ccc(-c2cc(-c3nc(-c4cc(OC)c(OC)c(OC)c4)no3)[nH]n2)c(OC)c1`, the Potency result was “inactive”.

Regarding `COc1ccccc1CC1(C)C(=O)Nc2ccc(OC(F)(F)F)cc21` (stereo unspecified), the Potency result was “inactive”.

As to `Cc1cccc(C(=O)N2CCc3cc(CNC(=O)Cc4ccc(F)cc4)ccc32)c1`, the Potency result is “inactive”.

In the case of `Cc1cc(-c2n[nH]c(=S)n2/N=C/C(Br)=C/c2ccccc2)n[nH]1`, the Potency was 5.8 µM (active).

Take `COc1ccc(-n2c(=O)c3c(c4cc(OC)ccc4n3C)n(Cc3cccc(C)c3)c2=O)cc1`: the Potency entry is “inactive”.

Take `CC1=C(C(=O)Nc2ccccc2)C(c2ccc(C)cc2)n2nc(SCc3ccccc3C)nc2N1` (stereo unspecified): the Potency entry was “inactive”.
